Data taken from PubChem BioAssay.
Active and inactive are the calls of the source. Unless noted, the rule behind the calls is not given here.

How the values were obtained:
[1] = system: Wnt5a (protein binding on small-molecule microarray); experiment: small molecules binding Wnt5a protein – biophysical, small-molecule microarray, 635/667 nm fluorescence, primary screen (AID 1142); details: 635 nm fluorescence, higher = more signal;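 note: fluorescence read at 667 nm with signal to noise per printed feature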
[2] = ATP-based viability of Huh7 replicon cells – cell-based, CellTiter-Glo luminescence, basal, 48 h, cytotoxicity control for HCV replication inhibitor project, primary screen (AID 1143); details: higher = more signal, called active from +8 up or from −8 down;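 note: Huh7 hepatoma cells carrying a hepatitis C replication reporter with no stimulus; test concentration not given here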
[3] = Pseudomonas biofilm growth suppression – PAO1 strain, BacTiter-Glo luminescence, LB-PBS, primary screen (AID 1144); details: P. aeruginosa PAO1 biofilm, 12 h, higher = more signal
[4] = basal CRE-LacZ reporter activity in PC12 – cell-based, unstimulated, primary screen (AID 1145); details: no forskolin, luminescence, 4.5 h, higher = more signal, called active from +8 up or from −8 down
[5] = forskolin-driven CRE-LacZ activity in PC12 – cell-based, CRE-LacZ reporter, forskolin-stimulated, primary screen (AID 1146); details: luminescence, 4.5 h, higher = more signal, called active from +8 up or from −8 down;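 note: PC12 cells with 6xCRE LacZ reporter stimulated by forskolin 10 µM; beta-galactosidase reporter signal reflecting CREB driven transcription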
[6] = target: Streptavidin (Streptomyces avidinii) (UniProt P22629); experiment: compounds binding control protein streptavidin – biophysical, small-molecule microarray, 635/667 nm fluorescence, artefact control for SMM compound annotation, primary screen (AID 1147); details: higher = more signal;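 note: signal reflects streptavidin binding to arrayed compounds as a control protein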
Sequence of Streptavidin (Streptomyces avidinii) (P22629 whole entry, looked up): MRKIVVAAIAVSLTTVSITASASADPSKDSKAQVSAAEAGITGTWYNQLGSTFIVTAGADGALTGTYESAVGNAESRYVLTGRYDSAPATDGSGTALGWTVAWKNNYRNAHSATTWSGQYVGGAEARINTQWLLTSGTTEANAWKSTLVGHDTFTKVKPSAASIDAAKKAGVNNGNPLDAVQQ

[7] = probe aInhba binding on compound microarray – biochemical, small-molecule microarray, 635/667 nm fluorescence, primary screen (AID 1148); details: higher = more signal;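 note: score merges 667nm spot fluorescence with signal-to-noise for antibody binding to printed compounds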
[8] = target: Torsin-1A (Homo sapiens) (UniProt O14656); experiment: TOR1A wild-type binding on microarray – cell lysate, small-molecule microarray, lysate, 635/667 nm, primary screen (AID 1149); details: COS7 hTOR1A-WT lysate, 635 nm fluorescence, higher = more signal
Sequence of Torsin-1A (Homo sapiens) (O14656 whole entry, looked up): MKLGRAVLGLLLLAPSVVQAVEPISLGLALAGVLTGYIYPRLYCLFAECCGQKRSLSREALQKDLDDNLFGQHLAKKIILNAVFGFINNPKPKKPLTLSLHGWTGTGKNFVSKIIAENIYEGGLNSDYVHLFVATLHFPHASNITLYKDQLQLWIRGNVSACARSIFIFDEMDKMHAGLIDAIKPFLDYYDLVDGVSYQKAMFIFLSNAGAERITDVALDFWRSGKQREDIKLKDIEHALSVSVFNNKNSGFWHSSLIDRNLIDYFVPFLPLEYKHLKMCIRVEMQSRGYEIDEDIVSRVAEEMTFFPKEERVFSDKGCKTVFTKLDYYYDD

[9] = target: Torsin-1A (Homo sapiens) (UniProt O14656); experiment: torsin A mutant lysate binding on microarrays – cell lysate, small-molecule microarray, COS7 lysate, 635/667 nm fluorescence, primary screen (AID 1150); details: COS7 hTOR1A mutant lysate, 635 nm fluorescence, higher = more signal;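 note: score pools 667 nm emission and signal to noise measuring lysate protein binding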
[10] = system: Sonic hedgehog protein (Shh); experiment: Sonic hedgehog microarray binding compounds – biochemical, small-molecule microarray, 635/667 nm fluorescence, primary screen (AID 1151); details: 635 nm fluorescence, higher = more signal;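 note: Shh protein binding to compounds spotted on small-molecule microarray slides; score combines spot fluorescence intensity with signal-to-noise across triplicate slides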
[11] = optical density shifts of acrAB sulA E. coli – strain DRC41, OD650, 48 h, E. coli filamentation inducer project, primary screen (AID 1152); details: higher = more signal, called active from +8 up or from −8 down;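 note: E. coli MC1000 strain DRC41 lacking acrAB efflux pump and sulA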
[12] = probe aLefty1 binding on compound microarray – biochemical, small-molecule microarray, 635/667 nm fluorescence, primary screen (AID 1153); details: higher = more signal;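 note: score merges spot fluorescence with signal-to-noise ratio from the scanned slide images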
[13] = plasmodial surface anion channel blockers, osmotic lysis – cell-based, P. falciparum Indochina, OD700, 1 h, primary screen (AID 1154); details: P. falciparum Indochina infected RBC osmotic lysis, higher = more signal, called active from +8 up or from −8 down
[14] = plasmodial surface anion channel blockers, osmotic lysis – cell-based, P. falciparum Indochina, OD700, 2 h, primary screen (AID 1155);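 note: lysis reports solute entry through the parasite surface anion channel PSAC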; details: P. falciparum Indochina infected erythrocytes, higher = more signal, called active from +8 up or from −8 down
[15] = changes in parasitized red cell lysis, either direction – P. falciparum Indochina, OD700, 3 h, PSAC antagonist project, primary screen (AID 1156); details: P. falciparum-infected erythrocytes, osmotic lysis, higher = more signal, called active from +8 up or from −8 down
[16] = plasmodial surface anion channel blockers, osmotic lysis – cell-based, P. falciparum Indochina, OD700, 18 h, primary screen (AID 1157); details: P. falciparum Indochina infected erythrocytes, osmotic lysis OD700, 18 h; higher = more signal, called active from +8 up or from −8 down
[17] = S6 kinase pathway phospho-S6 level changes – cell-based, A549, cytoblot, luminescence, serum-stimulated, primary screen (AID 1158); details: 5 h, higher = more signal;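 note: serum-stimulated A549 lung adenocarcinoma cells; signal is phosphorylated S6 detected by cytoblot immunostaining with HRP secondary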
[18] = target: NADPH oxidase 2 (Homo sapiens) (UniProt P04839); experiment: compounds shifting NOX2 Amplex Red fluorescence – cell-based, HEK293-NOX2, PMA-stimulated, NOX inhibitor project, primary screen (AID 1159); details: 45 min, higher = more signal, called active from +8 up or from −8 down; note: test concentration not given here
Sequence of NADPH oxidase 2 (Homo sapiens) (P04839 whole entry, looked up): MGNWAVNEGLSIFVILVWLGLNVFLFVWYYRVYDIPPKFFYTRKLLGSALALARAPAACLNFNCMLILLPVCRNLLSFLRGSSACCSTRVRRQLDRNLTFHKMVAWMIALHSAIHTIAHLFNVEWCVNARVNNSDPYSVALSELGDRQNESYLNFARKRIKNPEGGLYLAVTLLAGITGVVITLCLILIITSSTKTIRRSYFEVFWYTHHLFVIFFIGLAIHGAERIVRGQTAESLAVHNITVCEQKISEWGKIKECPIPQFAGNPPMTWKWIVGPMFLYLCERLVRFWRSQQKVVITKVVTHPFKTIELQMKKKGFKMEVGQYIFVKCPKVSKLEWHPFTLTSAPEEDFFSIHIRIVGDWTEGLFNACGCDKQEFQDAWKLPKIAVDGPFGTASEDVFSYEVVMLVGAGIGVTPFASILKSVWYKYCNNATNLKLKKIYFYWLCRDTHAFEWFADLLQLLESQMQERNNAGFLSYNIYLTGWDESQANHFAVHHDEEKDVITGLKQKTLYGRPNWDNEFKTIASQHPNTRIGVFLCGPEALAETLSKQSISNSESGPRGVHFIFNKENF

[19] = target: NADPH oxidase 4 (Homo sapiens) (UniProt Q9NPH5); experiment: compounds shifting NOX4 Amplex Red fluorescence – cell-based, HEK293-NOX4, tetracycline-induced, NOX inhibitor project, primary screen (AID 1160); details: HEK293-NOX4, Amplex Red H2O2 fluorescence, 45 min; higher = more signal, called active from +8 up or from −8 down
Sequence of NADPH oxidase 4 (Homo sapiens) (Q9NPH5 whole entry, looked up): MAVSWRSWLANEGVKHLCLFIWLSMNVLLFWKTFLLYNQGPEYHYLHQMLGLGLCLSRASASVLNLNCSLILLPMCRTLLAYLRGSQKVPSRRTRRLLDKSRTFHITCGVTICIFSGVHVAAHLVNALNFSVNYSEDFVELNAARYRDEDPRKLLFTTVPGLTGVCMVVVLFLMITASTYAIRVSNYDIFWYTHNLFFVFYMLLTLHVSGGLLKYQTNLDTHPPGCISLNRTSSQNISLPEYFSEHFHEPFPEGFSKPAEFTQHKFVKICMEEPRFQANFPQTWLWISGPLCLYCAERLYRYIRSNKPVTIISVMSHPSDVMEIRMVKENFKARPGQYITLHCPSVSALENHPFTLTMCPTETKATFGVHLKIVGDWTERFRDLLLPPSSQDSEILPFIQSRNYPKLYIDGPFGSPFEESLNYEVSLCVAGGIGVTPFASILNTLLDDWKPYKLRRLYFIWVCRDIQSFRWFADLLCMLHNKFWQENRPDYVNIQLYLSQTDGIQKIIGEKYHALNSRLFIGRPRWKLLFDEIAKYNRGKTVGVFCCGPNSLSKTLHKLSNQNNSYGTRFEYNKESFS

[20] = target: NADPH oxidase 5 (Homo sapiens) (UniProt Q96PH1); experiment: compounds shifting NOX5 Amplex Red fluorescence – cell-based, HEK293-NOX5, NOX inhibitor project, primary screen (AID 1161); details: HEK293-NOX5, ionomycin, 45 min, higher = more signal
Sequence of NADPH oxidase 5 (Homo sapiens) (Q96PH1 whole entry, looked up): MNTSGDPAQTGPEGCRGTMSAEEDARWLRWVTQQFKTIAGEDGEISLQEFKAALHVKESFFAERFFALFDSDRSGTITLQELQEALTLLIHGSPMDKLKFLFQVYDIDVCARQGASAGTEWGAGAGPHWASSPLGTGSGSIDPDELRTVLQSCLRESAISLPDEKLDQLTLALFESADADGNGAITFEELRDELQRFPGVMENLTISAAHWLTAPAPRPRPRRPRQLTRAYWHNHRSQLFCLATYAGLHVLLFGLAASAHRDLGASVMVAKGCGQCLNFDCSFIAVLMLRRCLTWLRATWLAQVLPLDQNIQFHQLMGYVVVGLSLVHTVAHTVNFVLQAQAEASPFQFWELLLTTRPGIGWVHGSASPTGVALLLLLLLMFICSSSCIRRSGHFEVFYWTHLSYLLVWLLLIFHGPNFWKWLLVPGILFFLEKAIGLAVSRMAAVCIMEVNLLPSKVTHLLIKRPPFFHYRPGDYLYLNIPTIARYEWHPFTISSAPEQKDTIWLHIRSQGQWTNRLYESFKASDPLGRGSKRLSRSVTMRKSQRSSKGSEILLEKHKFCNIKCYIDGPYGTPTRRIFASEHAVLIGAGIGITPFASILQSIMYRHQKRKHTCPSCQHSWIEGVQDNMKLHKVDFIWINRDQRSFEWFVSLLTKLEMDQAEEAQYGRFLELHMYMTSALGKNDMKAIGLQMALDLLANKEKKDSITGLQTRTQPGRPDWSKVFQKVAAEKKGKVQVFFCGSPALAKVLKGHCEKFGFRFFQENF

Structure (SMILES)	composite z-score [1]	z-score [2]	z-score [3]	z-score [4]	z-score [5]	composite z-score [6]	composite z-score [7]	composite z-score [8]	composite z-score [9]	composite z-score [10]	z-score [11]	composite z-score [12]	z-score [13]	z-score [14]	z-score [15]	z-score [16]	z-score [17]	z-score [18]	z-score [19]	z-score [20]
O=C1OCC=C[C@H]2OC34C=CCN(Cn5nnc6ccccc65)C(=O)[C@H]3N(CCCO)C(=O)[C@@H]4[C@@H]12 (stereo not given in full)	-0.439	-2.27 (inactive)	-1.17 (inactive)	-0.887 (inactive)	-0.247 (inactive)	-0.266	-0.224	0.183	-1.85	0.182	1.54 (inactive)	0.0861	0.243 (inactive)	-1.01 (inactive)	1.24 (inactive)	-0.602 (inactive)	0.277	0.847 (inactive)	-1.42 (inactive)	0.1
COc1ccc(CCN2C(=O)[C@@]3(Cc4ccccc42)c2ccccc2C(=O)N(Cc2ccccc2OC)[C@H]3c2ccc(CO)cc2)cc1	-0.166	-4.54 (inactive)	0.0431 (inactive)	0.649 (inactive)	-0.341 (inactive)	-0.491	-0.126	-0.194	-0.933	-0.384	2.06 (inactive)	0.595	1.96 (inactive)	-0.373 (inactive)	-0.217 (inactive)	-1.29 (inactive)	3.17	0.348 (inactive)	-0.797 (inactive)	0.327
CN1C(=O)C2C=CC(C(O)c3ccc(F)cc3)N(Nc3ccccc3)C2C1=O (stereo not given)	-0.126	0.457 (inactive)	-0.293 (inactive)	0.0535 (inactive)	0.754 (inactive)	0.473	0.203	-0.319	0.363	0.137	-1.69 (inactive)	0.0711	1.24 (inactive)	1.05 (inactive)	1.45 (inactive)	0.582 (inactive)	-0.85	-1.41 (inactive)	-3.79 (inactive)	-3.17
COC(=O)[C@@]1(Cc2ccccc2)[C@H]2c3cc(C(=O)N(C)C)n(CCN4CNCC4=O)c3C[C@H]2CN1C(=O)c1ccccc1	0.569	0.106 (inactive)	-0.505 (inactive)	0.0007 (inactive)	0.547 (inactive)	1.54	1.28	3.83	4.06	-1.85	-0.65 (inactive)	0.673	0.274 (inactive)	0.759 (inactive)	0.307 (inactive)	0.789 (inactive)	-0.646	0.61 (inactive)	0.554 (inactive)	0.0884
